# From PubChem
# Most compounds without a hit are left out; they make up all but 6.5% or so of the library.
# VACV Venus inh: qHTS for Stage-Specific Inhibitors of Vaccinia Orthopoxvirus: Venus Reporter Primary qHTS. Vaccinia virus Venus reporter expression, fluorescence. 0.46% of 330,000 active. AID 720580, 2013. Potency, µM (titrated, usually from 36.5 µM), for inactives: at the top dose activity change, negative = inhibition, actives largely listed as inhibitors; calls by dose curve; tested in A549 cells; further: potency means the concentration at half of the fitted maximal effect; nearly all actives have a fitted effect of over 30% in size
# MARV entry inh: qHTS for inhibitors of binding or entry into cells for Marburg Virus | AID 540276, 2011 | Potency, µM (top dose mostly 37.8 µM), for inactives: top-dose activity change, negative = inhibition, most hits filed as inhibitors | Marburg virus pseudotyped entry inhibition, cell reporter | 1.8% of 300,000 active; calls by dose curve; tested in HEK293 cells; further: potency means the concentration at half of the fitted maximal effect
# Lassa entry inh: qHTS for Inhibitors of binding or entry into cells for Lassa Virus; Lassa virus pseudotype entry inhibition, cell reporter; Potency, µM (series often up to 37.9 µM), for inactives: at the highest dose activity change, negative = inhibition, most hits filed as inhibitors; 1.2% of 300,000 active; calls by dose curve; tested in HEK293 cells; further: potency means the concentration at half of the fitted maximal effect; nearly all actives have a fitted effect of over 50% in size
# Vaccinia mCherry: qHTS for Stage-Specific Inhibitors of Vaccinia Orthopoxvirus: mCherry Reporter Primary qHTS; Vaccinia virus mCherry reporter infection, fluorescence; Potency, µM (top dose mostly 36.5 µM), for the others: at the top dose activity change, negative = inhibition, hits mostly inhibitors; 0.63% of 310,000 active; calls by dose curve; tested in A549 cells; further: potency means the concentration at half of the fitted maximal effect; nearly all actives have a fitted effect of over 35% in size
# FMDV inh: High Throughput Screening for Foot and Mouth Disease Virus Antivirals; AID 1159524, 2015; 1.2% of 410,000 active; FMDV antiviral cell-based qHTS; Potency, µM (titrated, usually from 57.9 µM), for inactives: at the highest dose activity change, negative = inhibition, actives largely listed as inhibitors; calls by dose curve; tested in HEK293T cells; further: read-out not given here; potency means the concentration at half of the fitted maximal effect; nearly all actives have a fitted effect of over 45% in size
# HCMV antiviral: qHTS Assay for inhibitors of the human cytomegalovirus (HCMV) | HFF cells, HCMV-luciferase reporter, 72 h; active compounds read low | activity change, negative = inhibition, % at 57.5 µM | 4.5% of 410,000 active | AID 1259415, 2018; in the data active means activity change below about -60%; inconclusive means no clear call, values can overlap the other calls; inactive means above about -39%
#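 Two-dose cell screen: HFF monolayers treated with compounds and infected with luciferase-expressing HCMV at 1 PFU/cell, 72 h at 37C, then lysed for luciferase measurement.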
# The depositor's hits bear a star; i = inactive; ? = inconclusive; nt = no result given; [ ] = another dose, or the depositor's remark. On the % scale 0 is the no-effect control and ±100 the full control effect.
SMILES,VACV Venus inh,MARV entry inh,Lassa entry inh,Vaccinia mCherry,FMDV inh,HCMV antiviral
Cc1nn(Cc2ccc(Cl)cc2Cl)c(C)c1NC(=O)c1sc2ccccc2c1Cl,1%,2%,-14%,-8%,-28%,-29
CS(=O)(=O)c1ccc(CNC(=O)C2(C(F)(F)F)CC(CCCO)CCCO2)cc1 (configuration not stated),?,nt,nt,11µM*,0%,-67*
Cc1ccc(N2CC(C)Cn3c2nc2c3c(=O)n(CC(=O)O)c(=O)n2C)cc1 (configuration not stated),-4%,?,16%[46.1 µM],1%,-13%,14
c1ccc(-c2nc3ccccc3nc2-c2nc3ccccc3[nH]2)cc1,nt,nt,nt,nt,nt,5
Cc1ccc(NC(=O)c2ccc(F)c(S(=O)(=O)N3CCc4ccccc4C3)c2)cc1F,-16%,nt,-9%[46.1 µM],-1%,0%,-68*
COCCCNC(=O)N1CCN(c2nnc(C)c3c(C)n(-c4ccc(Cl)cc4)nc23)CC1,?,nt,15%[46.1 µM],8.9µM*,-22%,2
COc1cc2c3c(c1)C(C)=CC(C)(C)N3C(=O)C2=O,0%,?,3%,-22%,30%,-85*
CCCC[n+]1ccn(-c2nc3ccccc3nc2[N-]S(=O)(=O)c2ccccc2)c1,-7%,16%,?,-3%,nt,20
COc1ccc(CCN2C(=O)c3[nH]nc(-c4ccccc4O)c3C2c2cccc(OC)c2)cc1 (configuration not stated),?,13µM*,?,?,-12%,-71*
Cc1c(CCC(=O)NCCc2ccccc2F)c(=O)oc2cc(O)ccc12,-8%,16%[46.1 µM],-17%[46.1 µM],-14%,-10%,-17
CCOc1ccc(S(=O)(=O)n2nc(C)c(S(=O)(=O)N3CCCCC3)c2C)cc1,0%,nt,-6%[46.1 µM],3%,17%,-3
CCCCCCN1C[C@H](n2cc(COC(=O)c3ccccc3)nn2)[C@@H](O)C[C@@H]1c1ccc(Cl)cc1,10µM*,nt,nt,?,?,?
O=S(=O)(c1ccc2c(c1)CCN2)N1CCCCCC1,-8%[7.34 µM],-2%[46.1 µM],1%[46.1 µM],-8%[7.34 µM],2%,56
CC(C)Cc1ccc(C(=O)NCCOc2ccccc2)o1,1%,-3%[46.1 µM],2.8µM*,-13%,-2%,21
CCOC(=O)c1ccccc1NC(=O)Cn1c(=O)n(CCC(=O)N2CCc3ccccc3C2)c(=O)c2ccccc21,-13%,?,?,-20%,-11%,-11
O=C(Cn1ncc2c([nH]c3ccccc32)c1=O)N1CCCCC1,nt,nt,nt,nt,-6%,-7
CN(C)c1ccc(C(=C2C=CC(=[N+](C)C)C=C2)c2ccc(N(C)C)cc2)cc1,10µM*,nt,nt,235%,18µM*,nt
O=C(COC(=O)c1ccc(S(=O)(=O)N2CCCC2)cc1)Nc1cccnc1Cl,-16%,-5%[46.1 µM],15%[46.1 µM],i,-8%,-6
COc1cc(/C=N/NC(=O)c2ccc(COc3cc(C)ccc3C(C)C)cc2)cc(OC)c1O,-7%,?,?,-14%,?,-88*
CC(OC(=O)c1cccc(-n2cnnn2)c1)c1nc2ccccc2c(=O)[nH]1 (configuration not stated),nt,nt,nt,nt,?,-65*
COCC(=O)Oc1c(Sc2ccc(C)cc2)c(C)nn1C(C)(C)C,-15%,-15%[46.1 µM],?,-19%,0%,-1
Oc1ccc(Cl)c2cccnc12,-28%,-17%,-17%,?,0%,-27
Cn1nnnc1SCCCNCc1cc(Br)ccc1OCc1ccccc1,-29%,?,10%[46.1 µM],-27%,?,-63*
COc1cc2nc(N3CCN(C)CC3)nc(NC3CC3)c2cc1OC,-13%,nt,nt,-23%,nt,nt
Cc1ccc(C(=O)N(Cc2ccc(N(C)C)cc2)Cc2ccco2)cc1,-5%,2%[46.1 µM],?,-11%,0%,-38
SMILES,VACV Venus inh,MARV entry inh,Lassa entry inh,Vaccinia mCherry,FMDV inh,HCMV antiviral
Cc1ccc(C)c(-n2c3nc(=O)n(C)c(=O)c-3cc3ccccc32)c1,nt,nt,nt,nt,-18%,-20
Nc1cc(-c2nn[nH]n2)ccc1F,-4%,-22%,?,nt,-19%,-91*
O=C(CSC1=NCCN1)NC(c1ccccc1)c1ccccc1,-14%,-18%,?,-5%,32µM*,40
CCC(C)Sc1ccc(-c2nc3ccc(C)cn3c2NCc2ccccc2)cc1OC (configuration not stated),13µM*,nt,nt,?,35µM*,nt
O=C(Nc1ccc2nc3n(c(=O)c2c1)CCCCC3)c1c(F)ccc([N+](=O)[O-])c1F,?,7.1µM*,?,?,10µM*,-100*
CC1=C2[C@H](O)[C@H]([C@@H](C)C(=O)NCCC(C)C)CC[C@@]2(C)C=CC1=O,nt,23%[14.2 µM],nt,nt,nt,nt
CCc1cc2c(nc1CC)CCN(CCC(C)=NO[C@@H](C)c1cn([C@H](CO)Cc3ccccc3)nn1)C2,nt,-27%[14.2 µM],nt,nt,nt,nt
C=CCNC(=S)NNC(=O)COc1ccc(Br)cc1,-11%,0%,7%,-19%,-15%,-61*
CCNC(=S)NNC(=O)c1cc(-c2ccc(OCC)cc2)nc2ccccc12,nt,?,1.2µM*,nt,13µM*,150
O=C(Nc1ccc(S(=O)(=O)N2CCOCC2)cc1)c1cc(S(=O)(=O)N2CCOCC2)ccc1Cl,-15%,-1%[46.1 µM],-12%[46.1 µM],0%,-27%,-19
CCCCN(C)C(=O)c1ccc2c(c1)N(Cc1cccc(F)c1)C(=O)c1ccccc1S2,-8%,nt,?,-13%,-3%,4
CCN(CC)CCOC(=O)c1ccc(NC(=O)c2nn(C)c3c2COc2ccccc2-3)cc1,?,-6%[46.1 µM],?,?,13%,-87*
Nc1cccc(/C=C/c2ccnc3ccccc23)c1,-18%,nt,nt,-27%,nt,nt
Cc1ccc(OCC(=O)N2CCc3ccccc3C2)cc1,nt,nt,nt,nt,32%,1
Cc1c(C(=O)NCc2ccc3c(c2)OCO3)sc(=O)n1Cc1ccc(-c2ccccc2)cc1,3%,nt,nt,1%,-13%,-67*
Cc1ccc(C)c(OCC(O)CN2CCN(CCN3C(=O)c4cccc5cccc(c45)C3=O)CC2)c1 (configuration not stated),?,?,?,?,25µM*,-84*
OCC1OC(n2ccc3c(NO)ncnc32)C(O)C1O (configuration not stated),1.1µM*,0.32µM*,?,?,?,-98*
COc1ccc(C(=O)NCC(=O)N=Nc2c(O)n(C)c3ccccc23)cc1OC,nt,nt,nt,nt,-9%,-61*
O=C(NCc1ccccc1Cl)c1nnc(CS(=O)(=O)c2ccccc2)o1,-12%,nt,nt,i,-15%,-99*
C[C@@H]1CN([C@H](C)CO)C(=O)c2cc(NS(=O)(=O)c3ccc(F)cc3)ccc2O[C@@H]1CN(C)Cc1ccc(Cl)c(Cl)c1,10µM*,nt,nt,?,?,-19
Nc1c2c(nc3sc4c(c13)CCCC4)CCCC2,?,?,26%[46.1 µM],-9%,-3%,-72*
